From PubChem BioAssay AID463173 (ICCB-Longwood Screening Facility, Harvard Medical School, 2010)
The whole screen tested about 52,000 compounds, of which about 4,300 (8.3%) were called active. The full list was thinned out, with actives kept by preference. A number with no mark means an inactive call. Rule as the data show it: active = survival mostly below about 52% (no sharp cut-off); inactive = mostly above about 56%.

These molecules were tested on DeltatarO mutant (assay: growth inhibition of S. aureus wild type versus tarO mutant, primary screen, teichoic acid synthesis inhibitors, RN4220, OD600 (AID 463173)). Conditions: OD600, 18 h, hits give low values, screened at 18.75 µg/mL (by protocol).

Row | SMILES | survival
1 | CCc1ccc(S(=O)(=O)c2cn(C)c3cc(N4CCOCC4)c(F)cc3c2=O)cc1 | 90%
2 | CC(=O)c1ccc(NC(=O)CCc2c(C)nn(-c3ccc4nncn4n3)c2C)cc1 | 91%
3 | Fc1ccc(-c2cn3cc(Cc4ccc(Cl)cc4)sc3n2)cc1 | 55%
4 | COc1ccc(NC(=O)CCS(=O)(=O)c2nc(-c3ccc4c(c3)OCO4)cc(C(F)(F)F)n2)cc1OC | 79%
5 | CCOc1ccccc1NC(=O)CSc1nnc2[nH]c(=O)cc(-c3ccccc3)n12 | 98%
6 | Cc1ccc(OCC(=O)Nc2cccc3ccc(C)nc23)c(C)c1 | 62%
7 | COc1ccc(-c2n[nH]c3c2C(c2ccc(Cl)cc2Cl)NC3=O)cc1 (stereo unspecified) | -12% (active)
8 | CCOc1ccc(C2c3c(-c4ccc(C)cc4)n[nH]c3C(=O)N2c2ccc(Cl)cc2)cc1 (stereo unspecified) | 91%
9 | CCOC(=O)CSc1nc2sc3c(c2c(=O)n1Cc1ccccc1)CCC(C(C)(C)C)C3 (stereo unspecified) | 61%
10 | COc1ccc(CNC(=O)C(C)Sc2nc(-c3ccccc3)cc(C(F)(F)F)n2)cc1 (stereo unspecified) | 165%
11 | O=C(NCCCN1CCCCC1)c1[nH]c2ccccc2c1Sc1ccc(Cl)cc1 | 7% (active)
12 | NS(=O)(=O)c1ccc(NC(=O)C2CCCO2)cc1 (stereo unspecified) | 95%
13 | CC1=C(C(=O)NCc2ccccc2C)C2(CCCCCC2)OC1=O | 78%
14 | CCN(C(=O)CSc1nc2ccccc2[nH]1)c1ccccc1 | 85%
15 | CCOC(=O)c1ccccc1NC(=O)N1CCc2c(sc(C)c2CC)C1c1ccccc1 (stereo unspecified) | 124%
16 | Cc1ccc2c(CC(=O)Nc3c(C(=O)c4ccc(F)cc4)oc4ccccc34)coc2c1 | 60%
17 | Cc1cn2c(=O)c(S(=O)(=O)NCc3ccccc3Cl)c(C)nc2s1 | 66%
18 | COc1ccc(CNC(=O)c2cc3c(=O)n(Cc4cccs4)ccc3nc2C)cc1 | 37% (active)
19 | O=S(=O)(c1ccccc1)c1nnn2c1nc(N1CCN(c3ccccc3)CC1)c1cc(Cl)ccc12 | 91%
20 | COc1ccc(CNCCC(c2ccc3c(c2)OCO3)c2ccccc2OC)cc1 (stereo unspecified) | 1% (active)
21 | COc1ccc(OCC(=O)N(Cc2cccc(OC)c2)C2CCS(=O)(=O)C2)cc1 (stereo unspecified) | 79%
22 | CCN1C(=O)C2C(c3ccc(OC)cc3)NC(CC)(C(=O)OC)C2C1=O (stereo unspecified) | 56%

Row | SMILES | survival
23 | COc1ccc(C2CC(=O)c3cnc4c(-c5ccccc5)c(C)nn4c3C2)cc1OC (stereo unspecified) | 54%
24 | CCN(C(=O)CSc1nc2ccccc2n1CC(=O)Nc1ccccc1C)c1ccccc1 | -5% (active)
25 | COc1ccc(OC)c(CCNC(=O)c2ccc3c(c2)c(C)c(C)n3Cc2ccccc2)c1 | 79%
26 | CSc1ncc(C(=O)NCc2cccc(C)c2)c(-c2ccccc2)n1 | 55%
27 | Cc1nc2ccccc2c(=O)n1CC(C)C | 64%
28 | Cn1c(=O)n(C)c2cc(NS(=O)(=O)c3ccc(Cl)cc3)c(NCc3ccccc3)cc21 | 117%
29 | COc1ccc2oc(=O)c(C(=O)NCCc3c(C)[nH]c4ccc(C)cc34)cc2c1 | 40% (active)
30 | COc1cccc(CNC(=O)C2CCCN(S(=O)(=O)N(C)c3ccc(F)cc3)C2)c1OC (stereo unspecified) | 87%
31 | CCN1CCN(CCCNC(=O)c2cnn(-c3ccc(C)cc3C)c2C2CCN(C(=O)OC(C)(C)C)CC2)CC1 | 144%
32 | COc1ccccc1N1CCN(C(CNC(=O)C(=O)NCCCN(C)C)c2cccnc2)CC1 (stereo unspecified) | 61% (active)
33 | CCOC(=O)c1c(Oc2ccc(OC)cc2)nnc(-c2ccccc2)c1-c1ccccc1 | 75%
34 | Cc1ccc(CNC(=O)c2cc3c(s2)-c2ccccc2SC3)cc1 | 94%
35 | Cc1cc(C)nc(Nc2nc3ccccc3c(=O)[nH]2)n1 | 74% (active)
36 | CCCCCOC(=O)CSc1nc2sc3c(c2c(=O)n1Cc1ccccc1)CC(C)(C)OC3 | 41% (active)
37 | COc1ccc(NC(=O)c2sc3nc4c(cc3c2N)CN(Cc2ccccc2)CC4)cc1 | 96%
38 | O=C1CC(CSc2nnnn2-c2ccccc2)=NN1 | 101%
39 | CC(C)C(=O)Nc1ccc(NC(=O)c2ccccc2)nc1 | 87%
40 | CCCCNC(=O)CCn1c(=O)c2cccn2c2cccnc21 | 103%
41 | Cc1ccc(-n2c(SCC(N)=O)nc3c(oc4ccccc43)c2=O)cc1 | 69%
42 | O=C(Cn1nc(-c2ccc(Cl)cc2)c2ccccc2c1=O)Nc1cccc(Br)c1 | 28% (active)
43 | COc1ccc(NC(=O)NC(C)c2c(-n3cccc3)sc(C)c2C)cc1OC (stereo unspecified) | 58%
44 | Brc1cccc(Nc2nc3nonc3nc2NCc2ccco2)c1 | 6% (active)

Row | SMILES | survival
45 | CCn1cc(C(=O)NCCc2ccc(Cl)cc2)c(=O)c2cc(S(=O)(=O)N3CCC(C)CC3)ccc21 | 105%
46 | CCOC(=O)c1cc(-c2ccccc2)n(-c2cccc(C(=O)Nc3ccc(F)c(F)c3)c2)c1C | 87%
47 | CCCCNc1nc2c(S(=O)(=O)c3ccc(Br)cc3)nnn2c2ccsc12 | 74%
48 | Cc1ccc(C)c(N2CCN(c3nc4ccc(Cl)cc4n4cnnc34)CC2)c1 | 89%
49 | Cc1ccc(-c2cn3c(n2)sc2cc(C(=O)NCCCc4ccccc4)ccc23)cc1 | 72%
50 | Cc1cc(C)cc(NC(=O)Cn2c(=O)n(C(C)C)c(=O)c3oc4ccccc4c32)c1 | 48%
51 | COc1ccc(C2CC(=O)N(Cc3ccc(F)cc3)c3ccccc3S2)cc1OC (stereo unspecified) | 100%
52 | CCCCCn1c(C(C)NC(=O)c2ccccc2)nc2ccccc21 (stereo unspecified) | 81%
53 | COc1ccc(CC(=O)NC2CC(=O)N(c3cccc(F)c3)C2)cc1 (stereo unspecified) | 94%
54 | O=C(Nc1ccc(F)c(Cl)c1)C1CCCN(c2ncnc3onc(-c4ccc(F)cc4)c23)C1 (stereo unspecified) | 78%
55 | CC(C)c1ccc(NC(=O)N2CCN(c3ccc(Cl)c(Cl)c3)CC2)cc1 | 87%
56 | CCOC(=O)c1ccc(NC(=O)CC2Nc3cccc4cccc(c34)NC2=O)cc1 (stereo unspecified) | 28% (active)
57 | Cc1c(C(=O)NCc2cccc(F)c2)oc2c1-c1[nH]ncc1CC2 | 71%
58 | CCCCCOc1ccccc1Cn1c(=O)oc2ccc(C)cc21 | 5% (active)
59 | COc1cccc(C(=O)Nc2cc(C)on2)c1 | 89%
60 | CCOc1ccc(N(CC)C(=O)c2cc3c(s2)-c2ccccc2OC3)cc1 | 76%
61 | CCN(C(=O)C1CCN(S(=O)(=O)c2c(C)noc2/C=C/c2ccc(C)cc2)CC1)c1cccc(C)c1 | 84%
62 | COc1cc(Cl)c(S(=O)(=O)N2CCN(c3c(C)cccc3C)CC2)cc1Cl | 69%
63 | CCc1ccccc1NC(=O)Cn1c(=O)c2cccn2c2ccc(F)cc21 | 83%
64 | N#CCCCN1C(=O)C(=C(C#N)C#N)c2ccccc21 | 75%
65 | O=C1Nc2ccccc2N(O)N1c1ccccc1Cl | 90%
66 | O=C1CN(C(=O)COc2ccc(Cl)cc2Cl)C(c2ccc(F)cc2)c2cc(F)ccc2N1 (stereo unspecified) | 47% (active)
